Screening results: PubChem BioAssay, Broad Institute
The list is not random: actives were taken first. Their share in the collection is about 2.1%.
rRNA inh HTS – inhibits bacterial ribosomal RNA function over humanized ribosomes; 350,000 compounds, 1.6% hits; E. coli WT GFP vs humanized-ribosome RFP mutants, fluorescence, 24 h; stronger effect = lower value; DMSO median 0, no signal -100; GFP signal change (wild-type ribosome), % (concentration not given with the values);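 active = significant combined selectivity score with lowered wild-type GFP, culture density cut under 30%, mutant RFP and density less affected; inactive = any of these conditions unmet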
ERAP1 inh – blocks human ERAP1 aminopeptidase activity | inhibition, % at 10.7 µM | 340,000 compounds, 0.15% hits | recombinant ERAP1, Leu-AMC fluorescence, 60 min;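 active = mean replicate inhibition of at least 30%, or all replicates individually reaching that 30% level; inactive = mean below 30% and not every replicate reaching it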
Target sequence (Q9NZ08 whole entry, looked up): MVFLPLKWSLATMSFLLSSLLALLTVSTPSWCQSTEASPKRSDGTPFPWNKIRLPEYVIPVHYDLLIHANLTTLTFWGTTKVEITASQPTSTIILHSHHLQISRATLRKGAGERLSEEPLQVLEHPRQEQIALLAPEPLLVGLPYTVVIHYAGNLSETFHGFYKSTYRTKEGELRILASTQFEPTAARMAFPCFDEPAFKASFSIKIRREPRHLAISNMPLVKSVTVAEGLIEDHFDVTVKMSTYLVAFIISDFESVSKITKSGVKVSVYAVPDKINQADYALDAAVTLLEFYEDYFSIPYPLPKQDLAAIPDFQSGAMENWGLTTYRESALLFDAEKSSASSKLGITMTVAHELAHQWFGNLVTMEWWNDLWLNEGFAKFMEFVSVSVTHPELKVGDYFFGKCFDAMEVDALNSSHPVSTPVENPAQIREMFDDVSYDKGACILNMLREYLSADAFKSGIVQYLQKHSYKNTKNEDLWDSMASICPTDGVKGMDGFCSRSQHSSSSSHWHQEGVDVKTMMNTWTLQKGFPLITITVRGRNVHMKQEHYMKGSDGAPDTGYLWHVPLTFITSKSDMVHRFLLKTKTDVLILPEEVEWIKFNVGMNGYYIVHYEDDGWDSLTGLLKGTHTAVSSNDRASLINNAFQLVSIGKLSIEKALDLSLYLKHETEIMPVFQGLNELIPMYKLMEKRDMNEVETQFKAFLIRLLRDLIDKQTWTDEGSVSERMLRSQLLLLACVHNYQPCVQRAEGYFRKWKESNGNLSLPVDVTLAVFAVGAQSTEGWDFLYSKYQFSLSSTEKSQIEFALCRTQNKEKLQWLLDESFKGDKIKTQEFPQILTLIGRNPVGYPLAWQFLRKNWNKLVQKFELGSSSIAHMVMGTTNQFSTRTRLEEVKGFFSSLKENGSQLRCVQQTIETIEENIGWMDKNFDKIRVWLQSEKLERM
ARNT-TACC3 inh – disrupts binding between human ARNT and TACC3; Q9Y6A5; AlphaScreen His-ARNT PAS-B/GST-TACC3 binding, luminescence; TACC3 fragment carries E629A point mutation; inhibition, % at 9.99 µM; 390,000 compounds, 0.66% hits;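 active = mean inhibition of replicates at least 50% and at least half of replicates each reaching 50%; inconclusive = half or more replicates reach 50% but mean below 50%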
PvdQ inh – blocks Pseudomonas aeruginosa PvdQ acylase activity. purified PvdQ acylase, fluorescence plate reader. inhibition, % at 10 µM. 340,000 compounds, 0.063% hits. AID 488965; in the data active = inhibition above about 30%, passing the limit was not always enough; inconclusive = no clear call, values can overlap the other calls
CFTR F508del cor – CFTR F508del correction in bronchial cells. CFBE cells, YFP halide quenching; stimulated with forskolin plus potentiator P3; % fluorescence drop versus neutral controls. activity (quench increase), % at 7.58 µM. 350,000 compounds, 0.36% hits. AID 720511;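 active = mean added fluorescence quench of at least 8% versus neutral control, with both replicates also reaching 8%; inconclusive = only one of the mean or replicate conditions met; inactive = mean below 8% and not both replicates reaching 8%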;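 also: cells transiently co-express mutant CFTR-F508del with the halide-sensitive YFP; corrector assay measuring rescue of mutant channel to the surface after 24 h compound exposure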
HepG2 tox – cytotoxic compounds in HepG2 cells; shares compounds with rRNA inh HTS; 30 tested, under 10 active; activity change, negative = cytotoxicity, unspecified at 26 µM; HepG2 viability, ATP luminescence, 72 h;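 active = compounds whose fitted half-maximal signal-loss concentration is at most twice their highest valid dose; inconclusive = flat curve with 30 to 70% signal loss, or poor fit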
AID977621 – growth inhibition of wild-type GFP E. coli, dose response, H69 mutant RFP, cherry-pick; activity change, negative = inhibition at 50 µM; E. coli wild-type GFP strain growth, fluorescence, 24 h; shares compounds with rRNA inh HTS; 1,900 tested, under 10 active;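 active = Wild-type ribosome reporter drop at least double the humanized mutant ribosome reporter drop, growth loss under a set limit; inconclusive = no clear call, values can overlap the other calls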;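 also: wild-type GFP and H69 mutant RFP strains grown together 50/50 in each well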
AID977628 – E. coli growth inhibition, wild-type GFP versus h24 humanized RFP strain, dose response, h24 mutant RFP vs wild-type GFP, cherry-pick | shares compounds with rRNA inh HTS | activity change, negative = inhibition at 50 µM | E. coli WT GFP strain growth, fluorescence, 24 h | 1,900 tested, under 10 active;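 active = compound lowering the normal-ribosome reporter at least twice as much as the humanized-ribosome reporter, growth loss under a set limit; inconclusive = no clear call, values can overlap the other calls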;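 also: wild-type GFP and h24 humanized RFP strains co-cultured 1 to 1 per well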
Of the large screens only hits and unclear results are named; the others gave an inactive call (follow-up assays come after a bar, where shown).

COCCN=c1scc(-c2cc(OC)ccc2OC)n1/N=C/c1c[nH]c2ccccc12	none (no result: CFTR F508del cor)
COc1ccc(OC2C(=O)N(Cc3ccc4c(c3)OCO4)C2c2sccc2C)cc1 (stereo not given)	rRNA inh HTS -21.8 | AID977621 inactive
O=C(Cc1coc2ccc3ccccc3c12)NCc1ccccc1	rRNA inh HTS -26.4 | AID977621 inactive
COc1ccc(C(=O)Nc2ccc(/C(C)=N/NC(=O)c3ccncc3)cc2)cc1	none
O=C(CSc1nnc(-c2ccccc2F)n1C1CC1)Nc1cccnc1Cl	rRNA inh HTS -16.1 (no result: CFTR F508del cor) | AID977621 inactive | AID977628 inactive
COc1ccc(C(=O)Nc2nc3ccccc3[nH]2)cc1	none
COCC#Cc1cnc2c(c1)C(=O)N([C@@H](C)CO)C[C@H](C)[C@@H](CN(C)C(=O)Nc1cc(F)ccc1F)O2	none (no result: PvdQ inh)
COCCNC(=O)C[C@H]1CC[C@@H]2[C@H](COc3ccc(NC(=O)c4cc(C)on4)cc3C(=O)N2C)O1	none (no result: PvdQ inh)
Cc1cccc(-c2ccc([C@@H]3[C@@H](CO)N4CCCCN(S(=O)(=O)c5ccccc5C)C[C@@H]34)cc2)c1	none (no result: PvdQ inh) | AID977621 inactive | AID977628 inactive
CCc1c(C)sc2nc3c(C(=O)N4CCOCC4)cc(C(=O)c4ccccc4O)cn3c(=O)c12	none
COc1cc(CCN(C(=O)c2cc3ccccc3[nH]2)C(c2ccccn2)c2nc3ccccc3[nH]2)cc(OC)c1 (stereo not given)	rRNA inh HTS -26 (no result: ARNT-TACC3 inh, PvdQ inh) | AID977621 inactive | AID977628 inactive
COc1ccc(OC)c(NC(=O)COC(=O)C2CCN(C(=O)c3ccc(Cl)cc3)CC2)c1	rRNA inh HTS -26.6 | AID977621 inactive
Cc1ccc(-c2cc[n+](Cc3ccccc3)cc2)cc1	rRNA inh HTS -32 | AID977621 inactive | AID977628 inconclusive
C[C@@H]1CN([C@H](C)CO)C(=O)c2cc(NC(=O)Nc3ccccc3)ccc2O[C@@H]1CN(C)S(=O)(=O)c1cn(C)cn1	none (no result: PvdQ inh)
C=CCn1c(SCc2n[nH]c(=S)n2-c2ccccc2)nnc1-c1ccccc1	rRNA inh HTS -21.5 | AID977628 inconclusive
CCCN1[C@@H]2c3ccc(-c4ccncc4)c(=O)n3C[C@H]1[C@H](CO)[C@H]2C(=O)NCCc1cn(C)cn1	none (no result: PvdQ inh)
CCOc1ccc(S(=O)(=O)N(C)c2ccc(OCC(=O)NCc3cccnc3)cc2)cc1	rRNA inh HTS -20 | AID977621 inactive | AID977628 inactive
Cc1ccc(C)c(NC(=O)CSc2cccc3cccnc23)c1	none
CCc1cc(CN2CCOCC2)c(NC(=O)c2ccccc2)s1	rRNA inh HTS -17.4 | AID977621 inactive | AID977628 inactive
COc1cccc(NC(=O)c2ccc(C(=O)c3ccccc3)o2)c1	rRNA inh HTS -33 | AID977621 inactive
CCN(CC(=O)Nc1cccc(C#N)c1)CC(=O)Nc1cccc(OC)c1	rRNA inh HTS -22 | AID977621 inactive
O=C(Nc1ccc(Cl)c(Cl)c1)N[C@@H]1CC[C@@H](CCn2cc(C3CCCCC3)nn2)O[C@H]1CO	rRNA inh HTS -42 (no result: PvdQ inh) | AID977621 inconclusive | AID977628 inconclusive
Cc1ccc(NC(=O)C(C)Sc2nc3nc(C)cc(C)n3n2)cc1 (stereo not given)	none (no result: rRNA inh HTS)
C/C(=N/NC(=O)c1ccncc1)c1ccc(NC(=O)c2ccc(Cl)cc2Cl)cc1	none
O=C(c1cc(C(=O)N2CCOCC2)c2nc3ccccc3n2c1)c1cc(Cl)cc(Cl)c1O	rRNA inh HTS -18 (no result: ERAP1 inh) | AID977628 inconclusive
Brc1ccccc1Cn1c(-c2cncs2)nc2ccccc21	rRNA inh HTS -9.4 | AID977621 inactive | AID977628 inactive
COc1ccc(OCc2cccc(C(=O)O)c2)cc1	none (no result: rRNA inh HTS, ERAP1 inh, CFTR F508del cor)
COc1cccc(S(=O)(=O)N2CCCCN3[C@H](CO)[C@H](c4ccc(C#CC(C)C)cc4)[C@@H]3C2)c1	none (no result: PvdQ inh) | AID977621 inactive
